Data from PubChem BioAssay (EPA / NIEHS).
Inconclusive results are not listed. The source made the active and inactive calls. The calls were made as follows: active = hit-call score of the fitted dose curve at least 0.9, where 1 is the maximum; inconclusive = response in the unintended direction; inactive = score below 0.9.

Assay: TOX21_PR_LUC_Followup_Antagonist_viability: Viability Assessment in the Tox21 HEK293 Progesterone Receptor (PR) Antagonism Luciferase Follow-Up Assay (AID 2283940)
From the text: TOX21_PR_LUC_Followup is a secondary assay for specificity for the TOX21_PR_BLA_Agonist assay. To differentiate true PR agonists from cytotoxic substances, this follow up assay is multiplexed with a cell viability assay.TOX21_PR_LUC_Followup_Antagonist_viability is an assay readout measuring cellular ATP content and detected with CellTiter-Glo Luciferase-coupled ATP quantitation.TOX21_PR_LUC_Followup_Antagonist_viability used a type of viability reporter where loss-of-signal activity can be used to understand changes in the cell viability. Furthermore, this assay endpoint can be referred to as a secondary readout, because this assay has produced multiple assay endpoints where this one serves a viability function. To generalize the intended target to other relatable targets, this assay endpoint is annotated to the cell cycle intended target family, where the subfamily is cytotoxicity.
Quality Control Precautions: Maintain cells below 85-90% confluence in culture medium. For assay purpose, the cells should be cultured in assay medium with 10% charcoal stripped FBS for 5 days with alternate day medium changed to fresh medium. Especially while in assay culture, the cells should not reach more than 85% confluence as they would become harder to detach if they reach over confluence.Assay Protocol: HEK293-PR-A-luc cells were dispensed at 3,000 cells/5 uL/well of culture medium into white wall/solid-bottom 1536-well plates using a Multidrop Combi (ThermoFisher Scientific, Waltham, MA) dispenser. After the assay plates were incubated at 37C and […] for 5 h, 23 nL of compounds dissolved in DMSO, positive controls or DMSO only was transferred to the assay plate by a Pintool station (Kalypsys, San Diego, CA). The plates were incubated at 37C and […] for 16 h. Then 4 uL of ONE-Glo reagent (Promega, Madison, WI) was added to each plate using a BioRAPTR Flying Reagent Dispenser (FRD) workstation (Beckman Coulter, Indianapolis, IN, USA) and luminescence was quantified on a ViewLux (PerkinElmer, Shelton, CT) plate reader after 30 min incubation at room temperature.

Question: For COP(=S)(NC(C)C)Oc1ccc(C)cc1[N+](=O)[O-] (centres undefined), which outcome is on record?
Answer: The outcome was “inactive”.

Question: For C[C@H]1CCC[C@H](O)CCCCCc2cc(O)cc(O)c2C(=O)O1, which outcome is on record?
Answer: The outcome was “inactive”.

Question: With C[C@]12CC[C@H]3[C@@H](CCC4=CC(=O)CC[C@@H]43)[C@@H]1CC[C@@H]2OC(=O)CCc1ccccc1 as the molecule, how does the outcome read?
Answer: Its outcome is “inactive”.

Question: With O=C(CBr)Nc1ccc(Cl)cc1C(=O)c1ccccc1F as the molecule, how does the outcome read?
Answer: The outcome was “inactive”.

Question: With Nc1ccc(Cl)cc1C(=O)c1ccccc1F as the molecule, how does the outcome read?
Answer: Its outcome is “inactive”.

Question: For O=[N+]([O-])c1ccc2ccc3cccc4ccc1c2c34, which outcome is on record?
Answer: Its outcome is “inactive”.

Question: For CCC1COC(Cn2cncn2)(c2ccc(Cl)cc2Cl)O1 (centres undefined), which outcome is on record?
Answer: Its outcome is “inactive”.

Question: Which outcome does the source give for CCOP(=S)(OCC)Oc1cc(Cl)c(Br)cc1Cl here?
Answer: The outcome was “inactive”.

Question: With N#Cc1cc(I)c(O)c(I)c1 as the molecule, how does the outcome read?
Answer: The outcome was “inactive”.

Question: Which outcome does the source give for C[C@]12C/C(=C/O)C(=O)C[C@@H]1CC[C@@H]1[C@@H]2CC[C@@]2(C)[C@H]1CC[C@]2(C)O here?
Answer: The outcome was “inactive”.

Question: Which outcome does the source give for C#C[C@]1(O)CC[C@H]2[C@@H]3CCC4=CC(=O)CCC4=C3C=C[C@@]21CC here?
Answer: Its outcome is “inactive”.

Question: For C[C@]12CCC(=O)C(O)=C1CC[C@@H]1[C@@H]2CC[C@]2(C)C(=O)CC[C@@H]12, which outcome is on record?
Answer: Its outcome is “inactive”.

Question: With CC1COC2(c3ccccc3Cl)c3cc(Cl)ccc3NC(=O)CN12 (centres undefined) as the molecule, how does the outcome read?
Answer: Its outcome is “inactive”.

Question: With C[C@]12Cc3cn[nH]c3C[C@@H]1CC[C@@H]1[C@@H]2CC[C@@]2(C)[C@H]1CC[C@]2(C)O as the molecule, how does the outcome read?
Answer: The outcome was “inactive”.

Question: With C[C@]12C=CC(=O)C=C1CC[C@@H]1[C@@H]2CC[C@@]2(C)[C@H]1CC[C@]2(C)O as the molecule, how does the outcome read?
Answer: The outcome was “inactive”.

Question: Which outcome does the source give for C=CC[C@]1(O)CC[C@H]2[C@@H]3CCC4=CC(=O)CCC4=C3C=C[C@@]21C here?
Answer: Its outcome is “inactive”.

Question: With O=C1CN=C(c2ccccc2)c2cc(Cl)ccc2N1CC1CC1 as the molecule, how does the outcome read?
Answer: Its outcome is “inactive”.

Question: For C[C@]12CC[C@H]3[C@@H](CC[C@@]45O[C@@H]4C(O)=C(C#N)C[C@]35C)[C@@H]1CC[C@@H]2O, which outcome is on record?
Answer: The outcome was “inactive”.

Question: With C=C1C[C@@H]2[C@H](CC[C@]3(C)C(=O)CC[C@@H]23)[C@@]2(C)C=CC(=O)C=C12 as the molecule, how does the outcome read?
Answer: The outcome was “inactive”.

Question: For CC[C@H]1C[C@H]2[C@@H]3CCC4=CC(=O)CC[C@@H]4[C@H]3CC[C@]2(C)[C@H]1O, which outcome is on record?
Answer: The outcome was “inactive”.

Question: For CC(=O)O[C@H]1CC[C@@]2(C)C(=CC[C@@H]3[C@@H]2CC[C@]2(C)C(=O)CC[C@@H]32)C1, which outcome is on record?
Answer: The outcome was “inactive”.

Question: For CC(=O)c1cc2c(cc1C)C(C)(C)C(C)CC2(C)C (centres undefined), which outcome is on record?
Answer: Its outcome is “inactive”.

Question: With CC(C)(c1cc(Cl)c(O)c(Cl)c1)c1cc(Cl)c(O)c(Cl)c1 as the molecule, how does the outcome read?
Answer: The outcome was “inactive”.

Question: With C[C@]12CC[C@H]3[C@@H](CCC4=CC(=O)CC[C@@H]43)[C@@H]1CC[C@@H]2OC(=O)CCC1CCCCC1 as the molecule, how does the outcome read?
Answer: Its outcome is “inactive”.
